Source: PubChem BioAssay (National Center for Advancing Translational Sciences (NCATS))
USP2a inh: USP2a (human) protease inhibition; O75604; USP2a enzymatic assay, qHTS inhibition; Potency, µM (top dose mostly 38.3 µM), most hits filed as inhibitors; 60,000 tested, 0.1% active; note: nearly all actives have a fitted effect of over 60% in size
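Coupled readout: USP2-cleaved Ub-PLA2 (20nM final) turns over NBD C6-HPC (20uM final), Ex 460nm/Em 535nm after 2.5 h, time-zero read flagging artifacts. Enzyme (20nM final, pH 8.0 Tris) given 30 min RT with compound first; NEM defines full inhibition.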
Hsp90 Hop PPI: changes Hsp90-Hop TPR2A binding signal, up or down. AlphaScreen TPR2A-His6 binding biotin-Hsp90 C-terminal peptide. Potency, µM (titrated, usually from 57 µM). AID 595. 71,000 tested, 0.44% active; active = well fitted curve in either direction with a large enough effect; inconclusive = small, poorly fitted or top-dose-only effect, or another doubt
GBA activity: alters purified human glucocerebrosidase activity; 48,000 tested, 1.1% active; Potency, µM; purified enzyme, resorufin glucoside fluorescence (screen aimed at inhibitors), 20 min; P04062; in the data active = potency below about 15 µM; inconclusive = mostly about 16 µM to 33 µM;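 note: the screen sought inhibitors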
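Compounds titrated against 0.2 nM normal enzyme, 30 uM resorufin beta-D-glucopyranoside substrate, citrate/phosphate buffer with taurocholate and tween-20, pH 5.9. Reaction ran 20 min at room temperature; fluorescence (Ex 548/Em 600) gave AC50.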
Bst PK mod: alters activity of Bacillus stearothermophilus pyruvate kinase; purified pyruvate kinase, luminescence ATP production; ribose 5-phosphate activator present at AC10; Potency, µM; 51,000 tested, 1.2% active; in the data active = potency below about 11 µM; inconclusive = mostly about 12 µM to 25 µM;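 the screen sought inhibitors and activators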
15-hLO inh: blocks human 15-lipoxygenase activity; purified 15hLO-1, xylenol orange hydroperoxide absorbance; Potency, µM (top dose mostly 57.1 µM), hits mostly inhibitors; 74,000 tested, 1.4% active; AID 887; note: nearly all actives have a fitted effect of over 55% in size
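Quantitative HTS in 25 mM Hepes pH 7.5 containing 0.01% Triton X-100: human 15hLO-1 at 40 nM, arachidonic acid at 50 uM, 6 min turnover. Product quantified via ferrous oxidation/xylenol orange, 573:405 nm absorbance ratio.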
Tau filament bind: binds recombinant human tau filaments; P10636; recombinant tau filaments, thioflavin S fluorescence, 15 h; filaments grown with octadecylsulfate alongside compound; Potency, µM (top dose mostly 57.1 µM); 71,000 tested, 2% active; AID 596;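 note: actives lower thioflavin S fluorescence by blocking filaments or displacing dye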
Target sequence (P10636 whole entry, looked up): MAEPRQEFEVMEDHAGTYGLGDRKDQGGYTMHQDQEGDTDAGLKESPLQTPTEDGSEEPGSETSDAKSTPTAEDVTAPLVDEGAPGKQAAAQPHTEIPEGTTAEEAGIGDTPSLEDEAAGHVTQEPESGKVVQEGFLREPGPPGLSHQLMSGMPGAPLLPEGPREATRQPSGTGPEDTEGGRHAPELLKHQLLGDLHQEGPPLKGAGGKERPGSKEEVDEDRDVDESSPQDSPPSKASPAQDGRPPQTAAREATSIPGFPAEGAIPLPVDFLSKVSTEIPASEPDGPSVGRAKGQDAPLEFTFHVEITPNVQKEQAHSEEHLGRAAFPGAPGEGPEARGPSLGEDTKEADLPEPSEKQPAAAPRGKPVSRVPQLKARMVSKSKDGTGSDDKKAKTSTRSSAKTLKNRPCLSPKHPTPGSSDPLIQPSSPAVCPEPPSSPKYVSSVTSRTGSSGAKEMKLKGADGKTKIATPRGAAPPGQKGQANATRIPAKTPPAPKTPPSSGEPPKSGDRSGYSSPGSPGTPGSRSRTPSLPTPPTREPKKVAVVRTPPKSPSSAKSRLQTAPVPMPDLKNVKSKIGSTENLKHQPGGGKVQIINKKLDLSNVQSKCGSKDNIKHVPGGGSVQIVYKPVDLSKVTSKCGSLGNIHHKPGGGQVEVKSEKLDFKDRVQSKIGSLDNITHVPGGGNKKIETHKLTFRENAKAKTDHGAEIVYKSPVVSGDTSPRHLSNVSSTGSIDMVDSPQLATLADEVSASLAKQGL
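Thioflavine S fluorescence (ex 450, em 510 nm) reports filaments formed from 1 uM human tau plus 30 uM ODS over 15 h at 37 C (10 mM HEPES pH 7.4, 100 mM NaCl, 5 mM DTT); compounds displacing dye or blocking filaments lower signal.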
Each line names hits and unclear results; the compound was inactive in the other large screens; ! = a repeat was not active. Sampled rows, rich in hits. Any-hit rate of the full collection: about 4.6%. Unless noted, calls come from the whole dose curve; as a rule, active = well fitted curve in the direction sought with a large enough effect; inconclusive = small, poorly fitted or top-dose-only effect, or another doubt; inactive = no such curve, though single readings can be large; an effect the other way counts as inactive or inconclusive.

CN1CCc2nc(CO)c(CO)cc2C1	none (no result: USP2a inh, Hsp90 Hop PPI, GBA activity, Bst PK mod, Tau filament bind)
CC1=CC(=O)NP(=O)(Oc2ccc3ccccc3c2)N1 (stereo unspecified)	GBA activity inconclusive, 15-hLO inh 13µM (no result: USP2a inh)
COc1ccc(-n2c(O)c(C(C)=NCc3ccco3)c(=O)[nH]c2=O)cc1	none
Nc1c(C(=O)NCCN2CCOCC2)c2nc3ccccc3nc2n1Cc1ccco1	15-hLO inh 13µM (no result: Bst PK mod)
CC(=O)CCC(C)=O	none (no result: USP2a inh, GBA activity, Bst PK mod)
Nc1cccc(Cl)c1	none (no result: USP2a inh, GBA activity, Bst PK mod)
CCCCn1c(O)c(C=NC2CC3CCC2(C)C3(C)C)c(=O)[nH]c1=O (stereo unspecified)	Tau filament bind inconclusive
CC[C@@H]1CN2CCc3cc(OC)c(OC)cc3[C@H]2C[C@@H]1C[C@@H]1NCCc2cc(O)c(OC)cc21	none (no result: GBA activity, Bst PK mod)
C[N+]1(C)[C@@H]2CC[C@H]1CC(OC(=O)c1c[nH]c3ccccc13)C2 (stereo partly specified)	15-hLO inh 16µM (no result: GBA activity, Bst PK mod)
CC(C)[N+](=O)[O-]	none (no result: USP2a inh, GBA activity, Bst PK mod)
COc1cc2c(cc1O)C[C@@H]1c3c(cc(O)c(OC)c3-2)CCN1C	none (no result: USP2a inh, GBA activity, Bst PK mod)
CN(C)c1ccc(N)cc1	Hsp90 Hop PPI inconclusive, 15-hLO inh inconclusive, Tau filament bind 13µM (no result: USP2a inh, GBA activity, Bst PK mod)
CCOC(=O)C1=C(C)N(C)C2(C)CC1c1ccccc1O2 (stereo unspecified)	none
C/C=C(\C)C(=O)O[C@@H]1C(C)=C2[C@H]([C@@H]1OC(=O)CCCCCCC)[C@@](C)(OC(C)=O)C[C@@H](OC(=O)CCC)[C@@]1(O)[C@H]2OC(=O)[C@]1(C)O	15-hLO inh 20µM (no result: GBA activity, Bst PK mod)
CN1C(=O)C(Cc2cccc3ccccc23)C(=O)N(C)C1=O	none (no result: GBA activity, Bst PK mod)
CCCCn1c(N)c(C(=O)NCCN2CCOCC2)c2nc3ccccc3nc21	Hsp90 Hop PPI inconclusive (no result: GBA activity)
C[C@@H](O)CN(CCN(C[C@@H](C)O)C[C@@H](C)O)C[C@@H](C)O.O=[N+]([O-])O.[Cu]	15-hLO inh 4µM, Tau filament bind inconclusive (no result: USP2a inh, GBA activity, Bst PK mod)
CCCCCC[N+](=O)[O-]	none (no result: USP2a inh, GBA activity, Bst PK mod)
CC(C)Nc1ccc(Nc2ccccc2)cc1	Hsp90 Hop PPI inconclusive, 15-hLO inh inconclusive, Tau filament bind 16µM (no result: USP2a inh, GBA activity, Bst PK mod)
CSC([N-]/N=C/c1cccc(C)n1)=[S]=[Cu].CS[C@H]([S-])[N-]/N=C/c1cccc(C)n1	Hsp90 Hop PPI 3.2µM, 15-hLO inh inconclusive, Tau filament bind inconclusive (no result: USP2a inh, GBA activity, Bst PK mod)
N=C(N)c1c(O)n(C2CCCCC2)c(=O)n(C2CCCCC2)c1=O	Tau filament bind 16µM
O=c1[nH]c(=O)n(CCc2ccccc2)c(O)c1C=NCCCn1ccnc1	none (no result: USP2a inh, Hsp90 Hop PPI, GBA activity, 15-hLO inh, Tau filament bind)
O=c1c(C=NCCN2CCNCC2)c(O)n(C2CCCCC2)c(=O)n1C1CCCCC1	none (no result: USP2a inh, Hsp90 Hop PPI, GBA activity, 15-hLO inh, Tau filament bind)
C[N+]1(C)[C@@H]2CC[C@H]1CC(OC(=O)C(CO)c1ccccc1)C2 (stereo partly specified)	none (no result: USP2a inh, Hsp90 Hop PPI, GBA activity, 15-hLO inh, Tau filament bind)
COc1cc2ccc(=O)oc2c2ccoc12	none (no result: Hsp90 Hop PPI, GBA activity, Bst PK mod, Tau filament bind)
CC(=O)O.CC(=O)O.[Cd]	USP2a inh 2.5µM, 15-hLO inh 16µM (no result: Hsp90 Hop PPI, GBA activity, Bst PK mod, Tau filament bind)
N#CS.N=C=S.N=C=S.[Cu].[NH2-].[NH2-].[NH2-].[NH2-].c1ccc2ncccc2c1	15-hLO inh 2.5µM (no result: USP2a inh, GBA activity, Bst PK mod)
Cn1c(O)c(C=NCc2ccco2)c(=O)n(C)c1=O	15-hLO inh 32µM (no result: GBA activity, Bst PK mod)
C[C@]12CCC3C(C=CC4=CC(=O)CC[C@]43C)C1CC[C@]2(O)CCC(=O)O (stereo partly specified)	none (no result: Hsp90 Hop PPI, GBA activity, Bst PK mod, Tau filament bind)
COc1cc2c(cc1O)C[C@H]1c3c(cc(O)c(OC)c3-2)CCN1C	Tau filament bind 40µM! (no result: GBA activity, Bst PK mod)
CC(=O)[O-].CC(=O)[O-].CC(=O)[O-].[Cr+3]	Tau filament bind 13µM (no result: USP2a inh, GBA activity, Bst PK mod)
CCCN1CCc2cc(O)cc3c2[C@H]1Cc1ccc(O)c(O)c1-3	Tau filament bind 25µM (no result: GBA activity, Bst PK mod)
O=C(O)c1cc[c]([Hg][S]c2ncnc3nc[nH]c23)cc1	15-hLO inh 0.79µM (no result: USP2a inh, GBA activity, Bst PK mod)
O=C1C=CC(=O)c2c1ccc1c2ccc2ccccc21	Tau filament bind 4µM (no result: GBA activity, Bst PK mod)
C[N+](C)(C)CC(=O)[O-]	none (no result: Hsp90 Hop PPI, GBA activity, Bst PK mod, Tau filament bind)
CCc1cc2c(nc1CC)CCN(CC/C(C)=N/OC)C2	none (no result: USP2a inh, Hsp90 Hop PPI, GBA activity, Bst PK mod, Tau filament bind)
CC(=O)OCC1=C(C(=O)[O-])N2C(=O)[C@@H](NC(=O)CCC[C@@H](N)C(=O)[O-])[C@@H]2SC1.[Zn+2]	15-hLO inh 25µM (no result: GBA activity, Bst PK mod)
O=P(O)(OP(=O)(O)c1ccccc1)c1ccccc1 (tested in a mixture with another compound)	none (no result: USP2a inh, GBA activity, Bst PK mod)
COc1cc(C=C(C#N)C#N)cc(O)c1O	USP2a inh inconclusive, Hsp90 Hop PPI inconclusive, 15-hLO inh inconclusive (no result: GBA activity, Bst PK mod)
